Test results published in PubChem BioAssay (NCI).
Compounds without any hit were thinned out: in the full panel of roughly 83,000, 20% have a hit.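 Cells were grown in 96-well plates and exposed to the test compound at a single concentration for 48 hours; results are reported as percent growth, with values below 10 considered active.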 The source made the active and inactive calls.

Test system: HCT-15 colon
Assay: NCI-60 one-dose screen, 48 h (100 = growth as untreated, 0 = no growth, -100 = all killed)
Conditions: 10 µM unless noted

SMILES | growth
CC(=O)Nc1ccc2c(c1)c(NC(C)=O)nn2C(=O)Nc1ccc(Cc2ccccc2)cc1 | 78.8% (inactive)
Cc1ccc2c(c1)O/C(=C\c1cccc(OCC(=O)c3ccccc3)c1)C2=O | 69.8% (inactive)
Nc1nc(SCc2ccccc2)c2ncn(C3CCCC3)c2n1 | -58.9% (active)
Cn1c2ccccc2c2c3c(c4c5ccccc5n(CCCCCC#N)c4c21)C(=O)N(O)C3=O | 13.9% (inactive)
CCN(CC)Cc1cc(Nc2c3ccc(Cl)cc3nc3c(C)cccc23)ccc1O | -45.8% (active)
CS(=O)(=O)c1ccc(-c2cnc3ccc(-c4cccc(S(C)(=O)=O)c4)nn23)cc1 | 28.2% (inactive)
COc1ccc(CCN2CCCn3c2nc2ccccc2c3=O)cc1 | 22.2% (inactive)
CC#CC#Cc1cccc(=O)o1 | 36.1% (inactive)
c1ccc2c(Nc3cccc4ccccc34)cccc2c1 | 35.1% (inactive)
c1ccc(CSc2ncnc3nc[nH]c23)nc1 | 103% (inactive)
O=C(O)c1cccnc1Br | 97.6% (inactive)
COc1ccc(-c2cc(-c3cccnc3)nc3sc4c(=O)n(-c5ccc(C)cc5)cnc4c23)cc1OC | 94.2% (inactive)
CNC(=O)c1cc(Oc2ccc3nc(NC(=O)Nc4ccc(CN5CCOCC5)c(C(F)(F)F)c4)sc3c2)ccn1 | 24.5% (inactive)
CCN(CC)CCCC(C)NCCCNc1cccc2cccnc12 (centres undefined) | 104% (inactive)
CCCCN(CCCC)Cc1c(C)[nH]c2cc(OC)ccc2c1=O | 107% (inactive)
O=C1C[C@H](Sc2nc(-c3ccc(F)cc3)cc(C(F)(F)F)n2)[C@H]2CO[C@@H]1O2 | 63.1% (inactive)
CCCCOc1ccc(NC(=O)n2nc(NC(C)=O)c3cc(NC(C)=O)ccc32)cc1 | 88.9% (inactive)
CSc1ncnc2c1ncn2C1CCCO1 (centres undefined) | 103% (inactive)
Oc1ccccc1N=Cc1c(O)ccc2ccccc12 | 77.8% (inactive)
Cn1c2ccccc2c2c3[nH]c(=O)[nH]c(=O)c3c3c4ccccc4n(C)c3c21 | 24.2% (inactive)

SMILES | growth
CCOC(=O)c1c2ncccc2n2c(=O)n(-c3ccc(Cl)cc3)nnc12 | 96.6% (inactive)
O=C(COc1cccc(/C=C2/Oc3ccccc3C2=O)c1)Nc1nccs1 | 81.7% (inactive)
NS(=O)(=O)c1ccc(Nc2nc3n[nH]c(Nc4ccccc4)c3c(=O)[nH]2)cc1 | 108% (inactive)
OCCNCCNc1c2ccccc2nc2ccccc12 | 97.2% (inactive)
COc1ccc(OCC(=O)Nc2ccc(-c3nc4ccccc4s3)cc2C)cc1 | 85.9% (inactive)
CCCCNP1(NCCCC)=NP(NCCCC)(NCCCC)=NP(NCCCC)(NCCCC)=NP(NCCCC)(NCCCC)=N1 | 99.3% (inactive)
COCCCN=C(N)c1ccc(NC(=O)c2ccc(C(=O)Nc3ccc(C(N)=NCCCOC)cc3)cc2)cc1 | 118% (inactive)
Cn1c2ccccc2c2c3c(c4c5ccccc5[nH]c4c21)C(=O)N(N)C3=O | 68.2% (inactive)
CCN(CC)Cc1cc(Nc2c3ccccc3nc3cc(Cl)ccc23)ccc1O | -28.6% (active)
COc1nc2c(cc1S(=O)(=O)c1ccccc1)CCc1c-2cnn1-c1ccc(Cl)cc1 | 93.8% (inactive)
CN(CC(=O)N(Cc1ccc(C2CCCCC2)cc1)c1ccc(C(=O)NO)cc1)S(=O)(=O)c1c(F)c(F)c(F)c(F)c1F | -35.4% (active)
COc1cc(-c2nc3ccccc3s2)ccc1NC(=O)COc1ccc(Cl)cc1 | 85.8% (inactive)
CSc1[nH]c2ncnc(N)c2c1C#N | 99% (inactive)
O=C1Nc2c(ccc(Cl)c2Cl)/C1=C/c1cc(Br)c(O)c(Br)c1 | 52.4% (inactive)
NS(=O)(=O)N(c1cc(C(F)(F)F)cc(C(F)(F)F)c1)C1CCN(Cc2ccc(F)cc2)CC1 | 24.4% (inactive)
COc1nc2c(cc1S(=O)(=O)c1ccccc1)CCc1c-2cnn1Cc1ccccc1 | 43.1% (inactive)
CN1CCN(Cc2ccc(NC(=O)c3[nH]ncc3Nc3ccnc4ccsc34)cc2)CC1 | 66.4% (inactive)
CC1(C)CC(C(=O)OCCCCCCCCCCC[P+](c2ccccc2)(c2ccccc2)c2ccccc2)C(C)(C)N1O (centres undefined) | 88.5% (inactive)
C=CC[N+]1(CC)CCN=C1CCCCCCCCCCCCCCCCC (centres undefined) | -88.6% (active)
